Cdc25B inh: inhibitors of Cdc25B phosphatase catalytic domain, primary screen, biochemical, OMFP fluorescence | M-phase inducer phosphatase 2 (Homo sapiens), P30305 | recombinant Cdc25B, OMFP fluorescence Ex485/Em525 | inhibition, %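 (compounds tested at 10 µM final in the well)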 | actives 0.1% (n = 65,000); in the data active means inhibition above about 50%
A340 absorber: compound light absorbance at 340 nm, profiling panel, artefact control, biochemical, MLSMR library, data from PS, PMK, MK assays; fold change at 10 µM; compound absorbance at 340 nm, fold over control; 65,000 tested, under 10 active;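 active means at 10 µM dose, initial 340 nm absorbance at least 2 fold that of control wells; inactive means change under 2 fold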;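 further: initial absorbance extrapolated from kinetic A340 decline of NADH oxidation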
Hsp90 block: tumor Hsp90 inhibitors, primary screen, cell lysate, fluorescence polarization, NCI-N417 lysate. Heat shock protein HSP 90-alpha (Homo sapiens), P07900. inhibition, % at 30 µM. Cy3B-geldanamycin FP displacement. actives 0.35% (n = 64,000);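 active means inhibition above 50%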;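 further: 0% = tracer plus lysate wells and 100% = tracer alone without lysate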
NADH coupling: inhibitors of PK/LDH coupling enzymes, profiling panel, artefact control, biochemical, MLSMR library; coupled PK/LDH NADH assays, four targets; IC50, µM (doses to about 10 µM), without a hit: at the highest dose inhibition; actives 0.02% (n = 65,000); AID 774, 2007;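 active means single-dose screening hits from any of four coupled enzyme assays that gave an IC50 when retested across doses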;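 further: the DPM-DC format reads NADH fluorescence rather than 340 nm absorbance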
DUSP1 inh: MKP-1 phosphatase inhibitors, primary screen, biochemical, in vitro; Dual specificity protein phosphatase 1 (Homo sapiens), P28562; recombinant MKP-1, OMFP hydrolysis fluorescence; inhibition, %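 (compounds tested at a single concentration somewhere between 10 and 100 µM)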; actives 0.15% (n = 65,000); AID 374, 2006;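 active means inhibition above about 50%, limit read from the data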;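 further: 0% = DMSO max control wells and 100% = wells with enzyme stopped by NaOH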
Target sequence (P28562 whole entry, looked up): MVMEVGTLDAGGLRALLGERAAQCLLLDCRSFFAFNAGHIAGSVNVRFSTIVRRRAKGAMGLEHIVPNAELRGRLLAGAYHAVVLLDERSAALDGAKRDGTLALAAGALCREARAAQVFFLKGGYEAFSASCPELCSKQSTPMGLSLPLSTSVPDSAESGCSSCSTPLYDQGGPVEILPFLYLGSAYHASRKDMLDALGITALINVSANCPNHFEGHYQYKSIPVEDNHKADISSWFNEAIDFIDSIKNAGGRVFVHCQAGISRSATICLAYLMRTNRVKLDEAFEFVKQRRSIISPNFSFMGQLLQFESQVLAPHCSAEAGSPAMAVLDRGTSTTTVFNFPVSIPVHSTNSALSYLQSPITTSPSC
Autofluor 339: intrinsic fluorescence of library compounds, ex339/em460 – biochemical, MLSMR library, data from DPM-DC assay, artefact control, profiling panel | compound autofluorescence, ex339/em460 nm, NADH buffer; hits give high values; 1 = no-compound wells, NADH background | fluorescence fold increase at 10 µM | actives 5.5% (n = 65,000) | AID 709, 2007;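 active means at 10 µM, mean starting fluorescence two-fold or more over control wells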;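 further: signal is the first read of a kinetic run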
* marks the source's active call; other numbers are inactive results; ? = inconclusive; . = no result shown. This is a sample that favours compounds with a hit; in the whole collection about 5.7% have one here.

SMILES	Cdc25B inh	A340 absorber	Hsp90 block	NADH coupling	DUSP1 inh	Autofluor 339
N=c1ccn2c(n1)OC1[C@@H](O)[C@@H](CO)O[C@H]12 (some centres not stated)	.	.	-4	.	.	.
COc1ccc2[nH]c(=O)c(C(c3nnnn3CC3CCCO3)N3CCc4ccccc4C3)cc2c1 (configuration not stated)	19	1	-8	7%	29	3*
CCOc1cc(C2Nc3ccccc3C(=O)N2c2ccccc2OC)ccc1O (configuration not stated)	-28	1	-3	2%	-16	2.5*
CCCC(=O)Nc1c2c(nn1-c1ccc(OC)cc1)CS(=O)C2 (configuration not stated)	-1	0.97	0	3%	-23	1
COCCCn1c(=N)c(C(=O)NCC2CCCO2)cc2c(=O)n3cccc(C)c3nc21 (configuration not stated)	1	1	0	3%	-14	2.9*
N#Cc1ccc(CN2CCN(C(=O)c3ccccc3)CC2)c(Cl)c1	1	1	1	5%	-18	1
Cc1ccc(-c2cc(C(=O)NCc3ccco3)c3ccccc3n2)o1	4	1.1	-6	9%	31	4.9*
Cn1c(C(=O)O)cc2cc(F)ccc21	12	1	-10	9%	-14	1
CC(C)(CNC(=O)c1cccs1)CNC(=O)c1cccs1	-16	1	2	3%	3	1.2
c1ccc(-c2cnc(-c3cccnc3)o2)cc1	-10	1.1	-5	6%	4	2.1*
N#Cc1c2c(c(NCCN3CCOCC3)n3c1nc1ccccc13)CCCC2	-9	0.99	-2	9%	26	1.8
CC1=C(C(=O)OC2CCCC2)C(c2ccc(C)o2)C2=C(CC(c3cccs3)CC2=O)N1 (configuration not stated)	-1	0.99	-2	3%	3	1.1
CCCOC(=O)C1=C(C)NC2=C(C(=O)CCC2)C1c1cccc(OC)c1OC (configuration not stated)	-20	1.1	0	3%	21	2.2*
Cc1ccc(S(=O)(=O)Cc2cn3cccnc3n2)cc1	0	1.1	-6	5%	-3	3.7*
O=S(=O)(c1ccccc1)c1nc(-c2ccco2)oc1N1CCOCC1	5	1	-2	4%	-14	1.1
Cc1cc2oc(=O)c3c(c2cc1OC(=O)c1ccco1)CCCC3	-7	1	-1	3%	2	1.2
CCCCOc1ccc(-c2nnc(-c3ccncc3)o2)cc1	-11	1	0	14%	27	3*
COc1ccc(OC)c(C(=O)CSc2nnc(-c3ccc(OC)c(OC)c3)o2)c1	7	1	0	5%	14	2*
COc1ccc2oc(=O)c(C(=O)NCC3CCCO3)cc2c1 (configuration not stated)	-15	1	-2	8%	3	5.1*
CCC(C)NC(=O)c1c(N)n(/N=C/c2cccnc2)c2nc3ccccc3nc12 (configuration not stated)	2	1.1	-15	3%	-23	3.1*
COCCCNC(=O)c1c(N)n(/N=C/c2cccs2)c2nc3ccccc3nc12	24	1.1	-5	3%	-7	2.3*
CCOc1ccc(C(=O)CN2CCN(S(=O)(=O)c3ccc(OC)cc3)CC2)cc1	-9	1	-4	10%	-9	1.1
COCCCn1cnc2c(c1=O)c1nc3ccccc3nc1n2CCc1ccccc1	31	1.1	0	2%	13	2.4*
Cc1c(OCc2nn[nH]n2)ccc2c(-c3ccccc3)cc(=O)oc12	-3	1.1	-3	3%	-6	1.4
O=C(COC(=O)C1CCCCC1C(=O)N1CCc2ccccc21)NCc1ccco1 (configuration not stated)	-12	0.97	-9	3%	31	1.1
SMILES	Cdc25B inh	A340 absorber	Hsp90 block	NADH coupling	DUSP1 inh	Autofluor 339
CCOC(=O)C(CC)Sc1nc(-c2ccc(OC)cc2)nc2c1c(=O)n(C)c(=O)n2C (configuration not stated)	-3	1.1	0	5%	?	5*
CCCCOCCCn1c(-c2ccco2)nc2nc3ccccc3nc21	1	1.1	-18	7%	41	4*
COC(=O)c1[nH]c2ccc(C)cc2c1NC(=O)CN1CCCc2ccccc21	-1	1	-11	4%	6	1.3
O=C(O)c1cc(-c2ccco2)nc2ccccc12	-1	1.2	-5	8%	-4	3.7*
Cc1cccc(-n2cnc3c(c2=O)c2nc4ccccc4nc2n3Cc2ccco2)c1	-3	1.1	-6	20%	27	3.2*
O=C(O)CCc1ccc(-c2ccccc2)n1CC1CCCO1 (configuration not stated)	0	1	-7	10%	17	4*
CC(NC(=O)C1C2C=CC(C2)C1C(=O)O)c1ccccc1 (configuration not stated)	-1	1.1	-3	4%	-1	1.1
CCN1C=C(C(=O)OC)C(c2cccc(C)c2)C(C(=O)OC)=C1	-12	1.1	.	2%	-2	2.2*
COc1cc(S(=O)(=O)N2CCN3CCCC3C2)ccc1-n1cnnn1 (configuration not stated)	4	1.1	-2	5%	-9	1.1
Cc1ccc(S(=O)(=O)C(CCC(=O)N2CCOCC2)S(=O)(=O)c2ccc(C)cc2)cc1	-1	1	88*	1%	-8	1.1
CCCC(=O)N=C1SC2CS(=O)(=O)CC2N1c1ccc(C(C)=O)cc1 (configuration not stated)	4	1	-2	6%	1	1.1
Cc1ccc(C2C=C(c3ccc4c(c3)OCO4)Nc3ncnn32)cc1 (configuration not stated)	6	1.1	2	8%	4	3*
COc1ccc(N(C)C(=O)CCS(=O)(=O)c2cccc3nonc23)c(OC)c1	-7	1	-4	3%	4	1
CCCNC(=O)N1CCN(c2nc(C(C)C)c3c(c2C#N)CC(C)(C)OC3)CC1	-15	1	-1	9%	11	1.8
C=CCn1c(=NC(=O)C2CC2)sc2cc(NC(C)=O)ccc21	1	1.1	-3	16%	17	2.1*
CC(C)Oc1cccc(C(=O)O)c1	4	0.99	0	9%	-9	1.1
CC(c1nnc(Sc2nnnn2-c2ccccc2)n1-c1ccc(F)cc1)N(C)C (configuration not stated)	3	1	0	6%	27	1
CCOC(=O)CSc1nc(C2CC2)nc2ccccc12	-11	1	-1	6%	-41	1.1
COC(=O)c1ccccc1NC(=O)C12CCC(C)(C(=O)O1)C2(C)C (configuration not stated)	1	1	0	1%	0	1
COc1cc(NC(=O)c2cc3c(=O)n(C)c4ccccc4c3n2C)cc(OC)c1OC	3	1.1	0	4%	-3	2*

Source: PubChem BioAssay
